In PubChem BioAssay AID2355 (The Scripps Research Institute Molecular Screening Center, 2010):
This is one part of the list. Values without a mark were called inactive. No stated cut-off is given here; in the data, active means inhibition above about 16%; inactive means the rest.

Target: Serine/threonine-protein phosphatase PP1-alpha catalytic subunit (Homo sapiens) (UniProt P62136)
Experiment: PP1 phosphatase inhibitors, counter-screen for PP5 inhibitor project, biochemical, fluorescence, triplicate (AID 2355)
Conditions: PP1 enzyme, fluorescent phosphatase substrate; at 6.7 µM; stronger effect = higher value

Chain of Serine/threonine-protein phosphatase PP1-alpha catalytic subunit (Homo sapiens) (P62136 whole entry, looked up): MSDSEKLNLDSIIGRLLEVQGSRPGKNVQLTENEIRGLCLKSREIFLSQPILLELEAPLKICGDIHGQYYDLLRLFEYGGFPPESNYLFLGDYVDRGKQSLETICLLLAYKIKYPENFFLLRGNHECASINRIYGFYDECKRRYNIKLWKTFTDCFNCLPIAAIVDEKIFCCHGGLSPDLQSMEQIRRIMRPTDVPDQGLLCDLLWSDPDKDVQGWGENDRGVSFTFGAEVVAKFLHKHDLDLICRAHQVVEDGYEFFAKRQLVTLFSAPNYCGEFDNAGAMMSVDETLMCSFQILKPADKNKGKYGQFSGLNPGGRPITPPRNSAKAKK

Structure (SMILES) | inhibition
O=[N+]([O-])c1cccc2ncccc12 | -2.99%
Cc1nnc(SCc2nc3ccccc3nc2C)s1 | -2.74%
COc1cc(C(F)(F)F)c(C(=O)N(C)c2ccc(Cl)cc2)cn1 | 0.28%
Cc1nc(NC(CC(C)C)C(=O)O)c2nc(C)oc2n1 (centres undefined) | -4.44%
